The values that follow come from PubChem BioAssay AID743185 (Broad Institute, 2013).

This test can be described thus: viability loss in HepG2 cells – cell-based, luminescence, dry powder, set 5, cytotoxicity control, dose response (AID 743185).

Calls of active or inactive are those of the source.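 Rule for the calls: active = ATP loss in HepG2 cells with fitted half-maximal concentration at most twice the top tested dose; inconclusive = flat curve showing moderate loss, or a poor fit; inactive = opposite effect, flat near zero, or weaker potency.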

On to `CSc1ccc(/C=N/NC(=O)c2ccc3nc[nH]c3c2)cc1`, for which the molecule was classed as inactive.

For `O=C(N/N=C/c1c[nH]c2ccccc12)c1cccs1`, the outcome was inactive.
